Measurements taken from ChEMBL document CHEMBL3988442, “University of Dundee, Small-Polar-MMV Screening Library” (2021).

Target: T1, Aspartate--tRNA(Asp/Asn) ligase (Mycobacterium tuberculosis (strain ATCC 25618 / H37Rv)) (UniProt P9WFW3)
T1 sequence (whole entry): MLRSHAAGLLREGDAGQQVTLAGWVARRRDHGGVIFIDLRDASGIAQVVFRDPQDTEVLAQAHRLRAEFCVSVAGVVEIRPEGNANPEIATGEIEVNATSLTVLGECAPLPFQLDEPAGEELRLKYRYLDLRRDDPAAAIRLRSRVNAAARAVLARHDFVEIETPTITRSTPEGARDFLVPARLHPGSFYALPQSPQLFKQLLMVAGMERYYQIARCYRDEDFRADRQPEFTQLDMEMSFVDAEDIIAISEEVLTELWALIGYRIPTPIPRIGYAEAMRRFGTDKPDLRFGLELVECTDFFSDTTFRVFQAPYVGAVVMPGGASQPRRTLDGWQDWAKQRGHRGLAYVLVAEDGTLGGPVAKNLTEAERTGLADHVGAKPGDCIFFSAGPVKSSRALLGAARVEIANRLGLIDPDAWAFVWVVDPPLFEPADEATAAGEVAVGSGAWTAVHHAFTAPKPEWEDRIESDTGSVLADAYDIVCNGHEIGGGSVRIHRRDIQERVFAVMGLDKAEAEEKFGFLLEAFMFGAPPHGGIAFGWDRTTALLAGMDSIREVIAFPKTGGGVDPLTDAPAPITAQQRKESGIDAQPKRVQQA
Assay: Assay for Asp RNA synthetase-1 from Mycobacterium tuberculosis
Assay type: functional
Parameters: scale not given: in the data most compounds retested in dose-response had high values
Conditions: 30 µM

| Compound | Percent Effect |
| --- | --- |
| CSCCC1c2nc[nH]c2CCN1Cc1ccnc2ccccc12 (stereo not given) | 5.78% |
| Cc1cc(N2CCN(Cc3ccc(-c4cc[nH]n4)o3)CC2)cc(C)n1 | 0.126% |
| COc1ccc(-n2cnnc2SCCC#N)cn1 | -0.885% |
| CN(CCNC(=O)N1CCN(Cc2ccon2)CC1)c1ccccc1 | 2.1% |
| C[S+]([O-])CCCNC(=O)c1cc(Br)c2c(c1)OCCO2 (stereo not given) | -1.74% |
| O=C1CCC2(CCN(Cc3cc(F)ccc3Cl)CC2)CN1C1CCCC1 | 0.0575% |
| c1nc(N2CCCCC2Cn2cncn2)c2ccsc2n1 (stereo not given) | -0.379% |
| CCOc1ncccc1CNC(=O)N1CCCC1c1cc(C)no1 (stereo not given) | -2.06% |
| Cc1ccc(CNCc2nnc3n2CCCC3C(F)(F)F)s1 (stereo not given) | 4.24% |
| COc1cccc(S(=O)(=O)CCN2CCCCC2)c1 | 3.32% |
| CC(C)c1noc(CN2CCC3(CCCO3)CCC2=O)n1 (stereo not given) | -1.21% |
| COc1ccccc1OCCN1CCCC(c2noc(C3CC3)n2)C1 (stereo not given) | -2.65% |
| CCC(C(=O)NCc1ccncc1)N(c1cccc(C)c1)S(C)(=O)=O (stereo not given) | -1.51% |
| CCC(=O)N1CCc2[nH]cnc2C12CCN(C(=O)c1snnc1C)CC2 | 1.62% |
| O=C(O)c1ccn(-c2ccccc2NS(=O)(=O)c2ccccc2)n1 | 1.9% |
| CC(C)N1CCC(NCc2cccnc2N(C)Cc2ccccc2)CC1 | -1.94% |
| Cc1cc(C)n(CC2CCCCN2CC(=O)Nc2cccnc2)n1 (stereo not given) | -0.655% |
| COc1ccc(Cc2nnc(SC)o2)cc1OC | -2.13% |
| O=C(NCCc1csc(N2CCCC2)n1)N(C1CCCC1)C1CC1 | 4.33% |
| COC(=O)c1cccc(C(=O)N2CCCCC2CCn2ccnc2C)c1 (stereo not given) | 0.586% |

| Compound | Percent Effect |
| --- | --- |
| N#Cc1cccc(CS(=O)(=O)NCC(O)Cc2ccccc2)c1 (stereo not given) | -0.908% |
| COC1CCCN(C(=O)Nc2nc(C)n(C)n2)C1 (stereo not given) | -3.53% |
| c1cnn(Cc2nnc(C3CCN(C4CCOCC4)CC3)n2C2CC2)c1 | -4.17% |
| CN(C)C(=O)CNC(=O)c1cc(Br)c2c(c1)OCCO2 | 3% |
| CN(CC1(O)CCCN(CCC2CCCCC2)C1=O)C1CCOCC1 (stereo not given) | 0.172% |
| COc1c(C)cnc(CSc2nnc(C)s2)c1C | -1.18% |
| Cc1cc(S(=O)(=O)N2CCCc3cc(F)cc(F)c32)sc1C(=O)O | -0.908% |
| Cc1nn(C)cc1C(=O)N1C[C@H]2CC[C@@H]1CN(S(=O)(=O)N(C)C)C2 | 1.62% |
| CC(NC(=O)NCCCn1cccn1)c1cccnc1 (stereo not given) | -3.83% |
| CCn1cc(CN(C)C(=O)c2cccc(CCC(C)(C)O)c2)cn1 | -0.126% |
| O=C(O)c1ccc(F)c(S(=O)(=O)Nc2ccc(-n3cccn3)c(Cl)c2)c1 | -5.11% |
| COCc1nc(CN2CCC3(CCCO3)CCC2=O)no1 (stereo not given) | -3.94% |
| Cc1cnn(CCNCc2csc(C)n2)c1 | 0.747% |
| CCc1nc(NS(=O)(=O)c2ccc(F)cc2C)no1 | -2.08% |
| Cc1cc(N2CCN(Cc3ccc(C)o3)CC2)cc(C)n1 | -1.34% |
| CCN(CC1CN(Cc2ncc[nH]2)CCO1)c1cccnn1 (stereo not given) | -3.05% |
| Cc1cnn(CCNCc2ccc(OCC(N)=O)cc2)c1 | -4.2% |
| O=C(NCCCc1ccncc1)C1CCCN(Cc2ccco2)C1 (stereo not given) | 2.17% |
| Cc1nnsc1C(=O)N1CCC2(CC1)c1nc[nH]c1CCN2CC(C)C | -1.53% |
| CCSCCC(=O)Nc1ncn(Cc2cccnc2)n1 | -2.31% |
